# An excerpt weighted towards active compounds, which were near 2.8% of everything screened.
# HIF activator: HIF pathway transcriptional activators, primary screen, cell-based, U2OS HRE-luciferase, luminescence. U2OS HRE-luciferase reporter; normalized: DMSO 0%, desferrioxamine 100%. AID 1910, 2009. 300,000 tested, 0.32% active. activation, % at 7.5 µM (by protocol);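 active = mean activation of at least 10% of the iron chelator positive control signal, with at least half of replicates also reaching 10%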
# Platelet DG rel: inhibitors of platelet dense granule secretion, primary screen, cell-based, MLPCN, human platelets; human platelet-rich plasma, SFLLRN dense granule ATP release, luminescence; inhibition, %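 (compounds screened at 7.5 µM in platelet-rich plasma)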; 300,000 tested, 0.22% active;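 active = mean replicate score, as percent of positive control, at or above 50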
# pCIP destab: p/CIP-EGFP fusion destabilizers, primary screen, fluorescence, F442A cells. 16 h. Q05BA5. decrease of EGFP signal, % at 10 µM. 290,000 tested, 0.01% active;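 active = EGFP signal decrease of at least 30% at 10 µM or well 3 SD below plate mean, unless failing retest; inactive = the rest, including hits failing retest or dose response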
# Target sequence (Q05BA5 1-1403): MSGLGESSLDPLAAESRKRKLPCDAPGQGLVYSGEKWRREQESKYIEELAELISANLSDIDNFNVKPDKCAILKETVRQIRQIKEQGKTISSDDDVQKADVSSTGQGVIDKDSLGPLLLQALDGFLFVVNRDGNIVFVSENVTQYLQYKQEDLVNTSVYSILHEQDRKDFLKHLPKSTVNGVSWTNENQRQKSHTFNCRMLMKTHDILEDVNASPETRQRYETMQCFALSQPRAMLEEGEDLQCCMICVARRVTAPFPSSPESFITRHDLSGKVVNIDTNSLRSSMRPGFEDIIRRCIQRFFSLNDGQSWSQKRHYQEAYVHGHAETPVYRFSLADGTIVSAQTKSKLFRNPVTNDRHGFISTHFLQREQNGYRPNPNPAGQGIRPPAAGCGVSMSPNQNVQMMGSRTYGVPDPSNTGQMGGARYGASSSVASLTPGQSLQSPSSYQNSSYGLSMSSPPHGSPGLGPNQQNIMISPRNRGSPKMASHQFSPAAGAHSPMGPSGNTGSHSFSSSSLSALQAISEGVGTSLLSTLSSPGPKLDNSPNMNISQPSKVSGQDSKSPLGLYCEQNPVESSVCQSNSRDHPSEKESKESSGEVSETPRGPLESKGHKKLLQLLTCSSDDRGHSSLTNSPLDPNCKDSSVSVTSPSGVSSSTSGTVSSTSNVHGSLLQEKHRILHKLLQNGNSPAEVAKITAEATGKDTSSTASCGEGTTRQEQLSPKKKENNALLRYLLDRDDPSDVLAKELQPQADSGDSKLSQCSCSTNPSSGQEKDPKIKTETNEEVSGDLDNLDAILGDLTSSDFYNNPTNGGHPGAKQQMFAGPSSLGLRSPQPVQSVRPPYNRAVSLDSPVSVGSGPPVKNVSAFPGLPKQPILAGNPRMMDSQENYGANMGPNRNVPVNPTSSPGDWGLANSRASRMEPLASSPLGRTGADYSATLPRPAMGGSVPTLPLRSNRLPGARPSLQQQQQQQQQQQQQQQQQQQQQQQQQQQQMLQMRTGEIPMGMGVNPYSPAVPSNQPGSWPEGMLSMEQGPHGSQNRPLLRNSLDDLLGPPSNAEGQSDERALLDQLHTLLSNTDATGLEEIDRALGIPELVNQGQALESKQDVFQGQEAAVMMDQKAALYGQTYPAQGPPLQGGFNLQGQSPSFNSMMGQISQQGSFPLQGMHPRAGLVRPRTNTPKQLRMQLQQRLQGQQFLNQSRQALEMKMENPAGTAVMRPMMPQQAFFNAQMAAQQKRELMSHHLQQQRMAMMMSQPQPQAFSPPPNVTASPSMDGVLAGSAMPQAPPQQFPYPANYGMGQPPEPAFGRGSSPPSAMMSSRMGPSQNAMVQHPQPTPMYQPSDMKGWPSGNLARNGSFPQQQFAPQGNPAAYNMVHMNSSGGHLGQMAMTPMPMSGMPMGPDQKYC
# AHR act: AHR activators, primary screen, cell-based, luminescence, luciferase reporter, human; Aryl hydrocarbon receptor (Homo sapiens), P35869; AHR-responsive luciferase reporter cells; activation, % at 5 µM; 320,000 tested, 2.5% active; AID 2796, 2010; in the data active = activation above about 47%;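 also: 0% = vehicle wells and 100% = reference agonist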
# PolyA inh: polyadenylation inhibitors in yeast reporter cells, primary screen, luminescence, S. cerevisiae; AID 1875, 2009; activity score, % at 12 µM; S. cerevisiae SKY197-pL101 polyadenylation reporter, beta-gal luminescence; efflux-impaired pdr1/pdr3 knockout yeast; score 100 = 6 SD above DMSO; 300,000 tested, 0.02% active;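 active = lowest replicate activity score at least 50, where 100 means six control SD above control mean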;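 also: yeast exposed to compound for 9 h at 30 °C; higher score means more reporter readthrough which indicates perturbed polyadenylation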
# Numbers without * were called inactive; · = not tested or not shown.
SMILES,HIF activator,Platelet DG rel,pCIP destab,AHR act,PolyA inh
CCOC(=O)Cc1c(C)nc2c(-c3ccc(Cl)cc3)cnn2c1C,0,1,10,65*,-2
O=C(O)c1ccc(/C=N\Nc2ccccn2)cc1,2,53*,·,5,14
C=CSc1sc(Cl)c(N(CC)CC)c1[N+](=O)[O-],0,11,-19,-2,-17
CC(=O)Cc1nsc(NC(=O)c2ccc(COc3ccccc3C)o2)n1,0,0,-13,4,3
Oc1[nH]c2ccccc2c1C=Nc1ccc2c(c1)OCO2,3,0,-15,58*,-32
COc1cccc(/C=N/NC(=O)CNC(=O)c2ccc3c(c2)OCCO3)c1O,1,11,9,10,3
CCCCN(C(=O)CSc1ncn[nH]1)c1c(N)n(Cc2ccccc2)c(=O)[nH]c1=O,·,·,·,1,·
COc1ccc(Cn2cccc(NC(=O)Nc3cccc(OC)c3)c2=O)cc1,0,-2,3,10,9
Cc1c(/C=C(\C#N)c2nn(-c3ccccc3)c(N)c2C#N)c2ccccc2n1Cc1ccc(F)cc1,0,-5,-16,11,26
CCS(=O)(=O)Nc1cccc(C2=NN(S(=O)(=O)CC)C(c3cccs3)C2)c1 (centres undefined),0,-1,6,1,10
O=S(=O)(Cc1ccccc1)Nc1ccc(F)cc1,-1,3,-2,·,7
COc1cccc(CNc2ccc3c(c2)nc(C)n3C)c1OC,4,0,-8,67*,19
COc1ccc(N2C(=O)[C@@H]3[C@H](C2=O)[C@H]2c4ccccc4C=CN2[C@@H]3C(=O)Nc2ccccc2)cc1,·,·,-6,56*,·
C/C(=N\Nc1ncc(Cl)cc1Cl)c1ccc(OC(F)F)cc1,0,2,-1,63*,4
COc1cc(NC(=O)COc2ccc(Cl)cc2)ccc1-c1cc2ccccc2oc1=O,1,-5,3,55*,14
CCN(CC)S(=O)(=O)c1ccc(C)c(NC(=O)COC(=O)CN2C(=O)NC(C)(C)C2=O)c1,0,-11,·,1,-3
CCOc1ccccc1NC(=O)COc1ccc2c(c1)OCO2,14*,1,-14,2,-16
CCc1n[nH]c(=S)n1/N=C/c1ccccc1OCc1ccc(Cl)cc1,0,-1,7,66*,-3
COc1cccc(Nc2nc(-c3ccc(O)cc3)cs2)c1,2,11,-6,54*,-12
CCCc1nnc(NC(=O)CCC(=O)N2CCN(Cc3ccc(Cl)cc3)CC2)s1,0,-5,-6,-2,6
Cc1ccsc1CN(C)C(=O)CN1C(=O)NC(c2ccccc2)(c2ccccc2)C1=O,·,·,·,1,·
O=C(NC(=S)Nc1cc([N+](=O)[O-])ccc1O)c1ccc2c(c1)OCO2,3,12,12,71*,-7
O=C(CSc1nc2ccccc2s1)NCCOc1ccc(Cl)cc1,0,4,8,48*,-22
Cc1ccc(C(=O)/C=C/c2c[nH]c3ccccc23)cc1,1,18,-5,52*,-15
COc1ccc(-c2csc(NC(CO)c3nc4ccccc4n3CCCO)n2)cc1 (centres undefined),1,6,·,55*,8
SMILES,HIF activator,Platelet DG rel,pCIP destab,AHR act,PolyA inh
COc1cc(-c2noc(C)n2)cc(OC)c1OC,0,-12,-4,1,1
CCN1C(=O)C(=O)N(CC(=O)Nc2ccccc2Oc2ccccc2)C1=O,0,2,-2,-1,7
CC(C)[C@@H](C(=O)N[C@@H](Cc1ccccc1)C(=O)O)N1C(=O)N2CCc3c([nH]c4ccccc34)[C@@]2(C)C1=O,0,-1,14,1,-11
S=c1[nH]ncn1/N=C/c1ccccc1,0,13,-3,0,4
Cc1ccc(Sc2ccc(NC(=O)c3ccc(S(C)(=O)=O)cc3Cl)cc2)cc1,0,8,-8,48*,-3
CCCc1noc(-c2cccc([N+](=O)[O-])c2)n1,0,0,5,-3,-3
COc1ccccc1N=Nc1c(C)[nH][nH]c1=O,-1,3,-11,-1,-18
CCOC(=O)c1ccc(-n2ccnc2)c(NC(=O)c2ccc(Cl)cc2)c1,0,-17,-5,53*,16
COc1cc(OC)cc(C(=O)NCC(=O)N2CCN(c3ccc(O)cc3)CC2)c1,-1,7,-6,1,-13
O=C(Nc1ccc(Cl)c(Cl)c1)c1cccnc1,3,8,-8,71*,-11

# Screening results from PubChem BioAssay.
